This is part of a sample that, as a whole, favours compounds with a hit. Of some 79,000 tested, about 15% had one in any assay. Calls of active or inactive are those of the source. Cut-off read from the data, not from the text of the source: active = growth inhibition above about 70%; inactive = the rest.
Columns and labels:
[1] = NCI Yeast Anticancer Drug Screen. Data for the rad52 strain (AID 147);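 note: 0% = growth of vehicle-treated control cultures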; conditions: S. cerevisiae rad52 mutant growth inhibition, hits give high values
In short: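 Inhibition of yeast growth, referenced to vehicle controls, was the measured output for a strain with defective DNA damage repair.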

[2] = NCI Yeast Anticancer Drug Screen. Data for the rad50EPP+ strain (AID 151);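 note: 0% = growth of vehicle-treated control cultures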; conditions: S. cerevisiae rad50 mutant strain, hits give high values
In short: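 Genetically defined yeast (rad50EPP+, DNA damage repair alteration) is grown with compound, and inhibition of growth is expressed relative to vehicle-treated controls.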

[3] = NCI Yeast Anticancer Drug Screen. Data for the rad50 strain (AID 155);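 note: 0% = growth of vehicle-only cultures of the same strain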; conditions: S. cerevisiae rad50 strain growth inhibition, hits give high values
In short: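 Growth of the mutant yeast was measured after compound exposure and referenced to vehicle-treated cultures.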

[4] = NCI Yeast Anticancer Drug Screen. Data for the mec2-1 strain (AID 157); conditions: S. cerevisiae mec2-1 strain, hits give high values
In short: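 Each compound was tested on mec2-1 yeast, a strain altered in DNA damage repair or cell cycle control. Growth inhibition is reported relative to vehicle.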

[5] = NCI Yeast Anticancer Drug Screen. Data for the sgs1 mgt1 strain (AID 161);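 note: 0% = growth of cultures given vehicle only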; conditions: S. cerevisiae sgs1 mgt1 strain, hits give high values
In short: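 Read-out: growth inhibition vs vehicle controls. Cells: mutant yeast strain deficient in DNA damage repair.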

[6] = NCI Yeast Anticancer Drug Screen. Data for the CLN2oe strain (AID 163);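 note: 0% = growth of vehicle-only control cultures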; conditions: S. cerevisiae CLN2oe strain, hits give high values
In short: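 First, the altered yeast strain was treated with each compound; second, its growth was measured; finally, inhibition was derived by comparison with vehicle controls.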

[7] = NCI Yeast Anticancer Drug Screen. Data for the cln2 rad14 strain (AID 165);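 note: 0% = growth equal to vehicle treated cultures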; conditions: S. cerevisiae cln2 rad14 strain, hits give high values
In short: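 Test compounds were added to cln2 rad14 yeast cultures; inhibition of growth was then determined by comparison with vehicle treatment.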

[8] = NCI Yeast Anticancer Drug Screen. Data for the bub3 strain (AID 167); conditions: S. cerevisiae bub3 mutant strain, hits give high values
In short: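 Whole-cell yeast assay. The mutant strain was incubated with compounds, and growth inhibition was determined by comparison with vehicle-treated cells.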

[9] = NCI Yeast Anticancer Drug Screen. Data for the wt2 strain (AID 169);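 note: 0% = growth of vehicle-treated yeast cultures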; conditions: S. cerevisiae wt2 strain growth inhibition, hits give high values
In short: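 The panel's yeast strains carry defined changes in DNA repair or cell cycle genes. Each strain is grown with compound, and growth loss is scored relative to vehicle.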

[10] = NCI Yeast Anticancer Drug Screen. Data for the mlh1 strain (AID 171);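 note: 0% = growth of vehicle-treated control cultures of the same strain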; conditions: S. cerevisiae mlh1 strain growth inhibition, hits give high values
In short: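 Inhibition values reflect reduced yeast growth in the presence of compound, referenced to vehicle controls, using a strain chosen for its alteration in DNA repair or cell cycle control.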

[11] = NCI Yeast Anticancer Drug Screen. Data for the sgs1 strain (AID 173);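 note: 0% = growth of vehicle-only control cultures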; conditions: S. cerevisiae sgs1 mutant, hits give high values
In short: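 Vehicle-treated cultures served as reference for growth inhibition of a yeast strain altered in DNA damage repair or cell cycle control after compound exposure.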

[12] = NCI Yeast Anticancer Drug Screen. Data for the mlh1 rad18 strain (AID 175); conditions: S. cerevisiae mlh1 rad18 strain growth inhibition, hits give high values
In short: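 Inhibition values reflect reduced growth of mutant yeast versus vehicle-treated controls following compound exposure; the mutations affect DNA damage repair.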

[13] = NCI Yeast Anticancer Drug Screen. Data for the wt1 strain (AID 149);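 note: 0% = growth of vehicle-treated wt1 cultures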; conditions: S. cerevisiae wt1 strain (SPY 50644) growth inhibition, hits give high values
In short: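 Measured: growth of wt1 yeast under compound versus vehicle treatment, reported as inhibition.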

[14] = NCI Yeast Anticancer Drug Screen. Data for the rad14 strain (AID 159);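 note: 0% = growth of vehicle-treated control cultures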; conditions: S. cerevisiae rad14 strain growth inhibition, hits give high values
In short: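 Here, inhibition of yeast growth was measured after compound exposure, using a strain with a genetic defect in DNA damage repair and vehicle-treated cultures as the reference.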

[15] = NCI Yeast Anticancer Drug Screen. Data for the rad18 strain (AID 177); conditions: S. cerevisiae rad18 mutant growth inhibition, hits give high values
In short: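 Steps: expose repair-mutant yeast to compound; measure growth; express as inhibition relative to vehicle control.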

[16] = at 5.0 µM (retest, dose inferred, filed as 0.5)
[17] = at 50.0 µM (retest, dose inferred, filed as 5.0)

Measured: growth inhibition

CCCCCCCCCCCCCC(=O)OC(C)CCC1CCCO1 (centres undefined)
inactive: [1]; at 1.2 µM -2% | [1]; at 3.7 µM 0% | [1]; at 11.0 µM 2% | [1]; at 33.0 µM 1% | [1]; at 100.0 µM -8% | [2]; at 1.2 µM 2% | [2]; at 3.7 µM 2% | [2]; at 11.0 µM -2% | [2]; at 33.0 µM -4% | [2]; at 100.0 µM -6% | [3]; at 1.2 µM 1% | [3]; at 3.7 µM 0% | [3]; [16] 3% | [3]; at 11.0 µM 0% | [3]; at 33.0 µM -7% | [3]; [17] 15% | [3]; at 50.0 µM 19.4% | [3]; at 100.0 µM -4% | [4]; at 1.2 µM 0% | [4]; at 3.7 µM -1% | [4]; [16] 13% | [4]; at 11.0 µM -6% | [4]; at 33.0 µM 1% | [4]; [17] 5% | [4]; at 50.0 µM 23.5% | [4]; at 100.0 µM -1% | [5]; [16] 3% | [5]; [17] 25% | [5]; at 50.0 µM 13.2% | [6]; at 1.2 µM 1% | [6]; at 3.7 µM 2% | [6]; at 11.0 µM 2% | [6]; at 33.0 µM 4% | [6]; at 100.0 µM 14% | [7]; [17] 39% | [7]; at 50.0 µM 37.1% | [8]; at 1.2 µM 1% | [8]; at 3.7 µM -1% | [8]; [16] 31% | [8]; at 11.0 µM -1% | [8]; at 33.0 µM -1% | [8]; [17] 1% | [8]; at 50.0 µM 34.6% | [8]; at 100.0 µM -1% | [9]; at 1.2 µM -3% | [9]; at 3.7 µM -3% | [9]; at 11.0 µM -2% | [9]; at 33.0 µM -3% | [9]; at 100.0 µM -6% | [10]; at 1.2 µM -1% | [10]; at 3.7 µM 3% | [10]; at 11.0 µM 2% | [10]; at 33.0 µM 3% | [10]; at 100.0 µM 4% | [11]; at 1.2 µM -1% | [11]; at 3.7 µM 1% | [11]; at 11.0 µM 1% | [11]; at 33.0 µM 3% | [11]; at 100.0 µM 1% | [12]; [16] -2% | [12]; [17] 37% | [12]; at 50.0 µM 20.8%
active: [7]; [16] 81%

CCN1/C(=C/c2ccc3ccccc3[n+]2CC)C=Cc2ccccc21
active: [13]; at 11.0 µM 75% | [13]; at 33.0 µM 99% | [13]; at 100.0 µM 99% | [2]; at 100.0 µM 92% | [3]; [16] 99% | [3]; at 11.0 µM 81% | [3]; at 33.0 µM 97% | [3]; [17] 97% | [3]; at 50.0 µM 90.5% | [3]; at 100.0 µM 96% | [4]; [16] 99% | [4]; at 11.0 µM 98% | [4]; at 33.0 µM 99% | [4]; [17] 98% | [4]; at 50.0 µM 92% | [4]; at 100.0 µM 99% | [14]; at 11.0 µM 98% | [14]; at 33.0 µM 98% | [14]; at 100.0 µM 98% | [5]; [17] 98% | [5]; at 50.0 µM 93% | [6]; at 11.0 µM 94% | [6]; at 33.0 µM 99% | [6]; at 100.0 µM 98% | [7]; [17] 100% | [7]; at 50.0 µM 90.9% | [8]; at 11.0 µM 96% | [8]; at 33.0 µM 98% | [8]; [17] 99% | [8]; at 50.0 µM 91% | [8]; at 100.0 µM 98% | [9]; at 33.0 µM 98% | [9]; at 100.0 µM 98% | [11]; at 11.0 µM 93% | [11]; at 33.0 µM 97% | [11]; at 100.0 µM 97% | [12]; [16] 100% | [12]; [17] 99% | [12]; at 50.0 µM 90.2% | [15]; at 11.0 µM 90% | [15]; at 33.0 µM 96% | [15]; at 100.0 µM 97%
inactive: [13]; at 1.2 µM -13% | [13]; at 3.7 µM -12% | [2]; at 1.2 µM 4% | [2]; at 3.7 µM 6% | [2]; at 11.0 µM 8% | [2]; at 33.0 µM 67% | [3]; at 1.2 µM -3% | [3]; at 3.7 µM -2% | [4]; at 1.2 µM -3% | [4]; at 3.7 µM 16% | [14]; at 1.2 µM -27% | [14]; at 3.7 µM 1% | [5]; [16] 7% | [6]; at 1.2 µM 0% | [6]; at 3.7 µM 10% | [7]; [16] 58% | [8]; at 1.2 µM -3% | [8]; at 3.7 µM 37% | [8]; [16] 42% | [9]; at 1.2 µM -32% | [9]; at 3.7 µM -20% | [9]; at 11.0 µM 57% | [11]; at 1.2 µM -9% | [11]; at 3.7 µM -17% | [15]; at 1.2 µM -5% | [15]; at 3.7 µM -4%

O/N=C/C1c2ccccc2-c2ccccc21
active: [1]; at 100.0 µM 97% | [3]; at 100.0 µM 97% | [4]; at 50.0 µM 99% | [4]; at 100.0 µM 72% | [14]; at 100.0 µM 96% | [7]; at 50.0 µM 96% | [8]; at 50.0 µM 98.8% | [11]; at 100.0 µM 88% | [12]; at 50.0 µM 97.3% | [15]; at 33.0 µM 74% | [15]; at 100.0 µM 97%
inactive: [1]; at 1.2 µM 0% | [1]; at 3.7 µM 6% | [1]; at 11.0 µM 20% | [1]; at 33.0 µM 58% | [2]; at 1.2 µM -1% | [2]; at 3.7 µM 7% | [2]; at 11.0 µM 9% | [2]; at 33.0 µM 28% | [2]; at 100.0 µM 51% | [3]; at 1.2 µM -1% | [3]; at 3.7 µM -6% | [3]; [16] -199% | [3]; at 11.0 µM 24% | [3]; at 33.0 µM 62% | [3]; [17] 58% | [3]; at 50.0 µM 56.2% | [4]; at 1.2 µM 3% | [4]; at 3.7 µM 1% | [4]; [16] -53% | [4]; at 11.0 µM -15% | [4]; at 33.0 µM 21% | [4]; [17] -13% | [14]; at 1.2 µM -1% | [14]; at 3.7 µM -1% | [14]; at 11.0 µM 9% | [14]; at 33.0 µM 51% | [5]; [16] -59% | [5]; [17] 30% | [5]; at 50.0 µM 50.8% | [6]; at 1.2 µM -3% | [6]; at 3.7 µM -3% | [6]; at 11.0 µM -6% | [6]; at 33.0 µM 2% | [6]; at 100.0 µM 53% | [7]; [16] -57% | [7]; [17] 8% | [8]; at 1.2 µM -6% | [8]; at 3.7 µM -2% | [8]; [16] -70% | [8]; at 11.0 µM -7% | [8]; at 33.0 µM 0% | [8]; [17] -15% | [8]; at 100.0 µM 59% | [10]; at 1.2 µM 4% | [10]; at 3.7 µM -6% | [10]; at 11.0 µM -3% | [10]; at 33.0 µM 18% | [10]; at 100.0 µM 64% | [11]; at 1.2 µM 0% | [11]; at 3.7 µM -2% | [11]; at 11.0 µM 0% | [11]; at 33.0 µM 44% | [12]; [16] -102% | [12]; [17] 39% | [15]; at 1.2 µM 2% | [15]; at 3.7 µM 11% | [15]; at 11.0 µM 44%

From PubChem BioAssay (NCI)
